PubChem BioAssay AID2501 (Southern Research Specialized Biocontainment Screening …, 2010)
Hit rate of the full screen: of about 2,200 compounds, about 1,200 (55%) were called active. The set was probably picked from earlier hits. Some of the results follow. Unmarked numbers belong to inactive results. The limit is not given here; nearly all actives have IC50 up to about 92 µM.

Test: counter assay for TAg ATPase ADP read-out – biochemical, ADP-Hunter, fluorescence, counter-screen (AID 2501);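 also: purified T antigen ATPase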;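 as to inhibition: 0% = enzyme with vehicle and 100% = reference inhibitor wells; higher means more inhibition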
Details: series mostly up to 100 µM; inhibition: at the top concentration

Row | Structure (SMILES) | inhibition | IC50
1 | COCCCNC(=O)c1cc2cc3cc(OC)ccc3nc2o1 | 5.55% | 
2 | CCN=c1scc(C)n1/N=C/c1cc(Br)c(O)c(Br)c1 |  | 6.61 µM (active)
3 | NC(=O)Nc1ccc(Nc2ccccc2)cc1 |  | 4.72 µM (active)
4 | Cc1ccc(C)c(-c2nc3ccc(N)cc3[nH]2)c1 |  | 4.86 µM (active)
5 | O=C(O)c1ccc(NS(=O)(=O)c2ccc3c(c2)C2C=CCC2C(c2ccccc2F)N3)cc1 (stereo not given) | 24.8% | 
6 | O=C(CN1C(=O)/C(=C\c2ccco2)SC1=S)Nc1ccc(O)cc1C(=O)O | 16.6% | 
7 | NC(=O)c1sc2nnc(-c3ccccc3)c(-c3ccccc3)c2c1N | 19.4% | 
8 | O=C(OCC1O[C@@H](OC(=O)c2cc(O)c(O)c(O)c2)[C@@H](OC(=O)c2cc(O)c(O)c(O)c2)[C@@H](OC(=O)c2cc(O)c(O)c(O)c2)[C@@H]1OC(=O)c1cc(O)c(O)c(O)c1)c1cc(O)c(O)c(O)c1 (stereo not given in full) | 5.82% | 
9 | Cc1c(NC(=O)COC(=O)COc2ccc(Nc3ccccc3)cc2)c(=O)n(-c2ccccc2)n1C |  | 8.78 µM (active)
10 | O=C1CCN(Cc2ccc(O)cc2)CCN1[C@H](CO)Cc1ccccc1 | -10.6% | 
11 | COc1cccc(C2C(C(C)=O)=C(O)C(=O)N2CCNCCO)c1 (stereo not given) | 9.86% | 
12 | CCOC(=O)c1c(NC(=O)/C=C/C(=O)O)sc(C)c1-c1ccc(Cl)cc1 | -27.3% | 
13 | CCOC(=O)C1=C(O)C(=O)N(Cc2cccnc2)C1c1ccc(OC)cc1 (stereo not given) | -22.7% | 
14 | O=C(CCn1cnc2ccccc21)N/N=C/c1ccc(O)cc1 |  | 7.9 µM (active)
15 | C#CCOCCOCCOCCNc1nc(N2CCN(C(=O)CCCCCCCCCCNC(=O)[C@H]([C@@H](C)CC)n3cc(CCCCN=C(N)N)nn3)CC2)nc(N2CCN(C(=O)CCCCCCCCCCNC(=O)[C@H](CCCN=C(N)N)n3cc(C[C@@H](C)CC)nn3)CC2)n1 | 11.4% | 
16 | CN(C)CCN(C(=O)c1ccccc1Cl)c1nc2c(Cl)cccc2s1 | 11% [at 50 µM] | 
17 | CC1(C)C(/C=C/C=C/C=C/C=C2\N(CCCCS(=O)(=O)O)c3ccc4ccccc4c3C2(C)C)=[N+](CCCCS(=O)(=O)[O-])c2ccc3ccccc3c21 |  | 10.5 µM (active)
18 | O=C(Cc1nnc(NC(=O)c2ccccc2)s1)N/N=C\c1ccc(O)c(O)c1 |  | 1.55 µM (active)
19 | CCOc1cc(N2CCOCC2)c(OCC)cc1NC(C)C(=O)N1CCC(C)CC1 (stereo not given) |  | 5.37 µM (active)
20 | c1coc(-c2nc3ccccc3nc2-c2ccco2)c1 | 18.3% | 
21 | CCN(CC)c1ccc(NC(=O)COC(=O)c2ccc3ccccc3n2)cc1 |  | 2.2 µM (active)
22 | CCCCN(CC)Cc1ccc(CNC(=S)Nc2ccc(C)cc2Cl)o1 | 13.6% | 

Row | Structure (SMILES) | inhibition | IC50
23 | CCCCSc1cc(C)nc(N)n1 | 19.6% | 
24 | Cc1ccc(NC(=O)C(CC(C)C)NC(N)=O)cc1Cl (stereo not given) | -6.45% | 
25 | CO[C@@H]1O[C@@H]2COC(c3ccccc3)O[C@@H]2[C@@H](OC)[C@@H]1O (stereo not given in full) | -34.3% | 
26 | Oc1cc(O)c2c(c1)O[C@H](c1ccc(O)c(O)c1)[C@@H](O)C2 |  | 11.9 µM (active)
27 | N#CC1=C2SCN(Cc3ccccc3)CN2C(=O)CC1c1cccs1 (stereo not given) | 17.8% [at 25 µM] | 
28 | Nc1ccc(Sc2ccccc2CC(=O)O)cc1 |  | 16.9 µM (active)
29 | COC1=CC(=O)C(O)=C(CCCCCCC/C=C/CCCCCCCC2=C(O)C(=O)C=C(OC)C2=O)C1=O | -44.9% | 
30 | O=c1ccc2cc(O)c(O)cc2o1 |  | 11.3 µM (active)
31 | CCN=c1scc(C)n1/N=C/c1cc(Br)c(O)c(OC)c1 |  | 14.6 µM (active)
32 | O=C(Nc1ccc(O)cc1)c1ccc(NC(=O)C2CCCO2)cc1 (stereo not given) |  | 7.4 µM (active)
33 | Cc1ccc(C)n1/N=C1/NC(=O)CS1 | -36% | 
34 | CCC(C)(C)n1nnnc1C(c1ccc2ncccc2c1)N1CCN(c2ccc(O)cc2)CC1 (stereo not given) |  | 5.17 µM (active)
35 | CCOC(=O)CN1C(=O)CC(c2ccc([N+](=O)[O-])cc2)C1=O (stereo not given) | -22.7% | 
36 | COC(=O)/C=C1/N/C(=N\c2nc(C)cc(C)n2)N(c2ccc(Cl)cc2)C1=O | -16.3% | 
37 | CSc1nnc(-c2ccc(O)cc2)n1C |  | 27.5 µM (active)
38 | COc1ccc(-n2cc(CN3CCCC3)c(-c3cccc(F)c3)n2)cc1 | -4.56% | 
39 | NC(=O)/C(=C/c1ccco1)C(N)=S | 23.5% | 
40 | COc1cc(/C=N\NC(=O)CNC(=O)c2cccc([N+](=O)[O-])c2)ccc1O |  | 2.18 µM (active)
41 | O=C1CCCC2=C1C(c1ccc(Br)cc1)c1c([nH]c(=S)[nH]c1=O)N2 (stereo not given) |  | 92 µM (active)
42 | COc1cc(/C=N/N=C2/C(=O)Nc3ccccc32)cc(OC)c1O |  | 5.67 µM (active)
43 | O=C(O)C1=CC(=C(c2ccc(O)c(C(=O)O)c2)c2ccc(O)c(C(=O)O)c2)C=CC1=O | 2.97% | 
44 | S=c1[nH]nc(-c2n[nH]c3c2CCC3)n1/N=C/C=C/c1ccco1 |  | 28.2 µM (active)

Row | Structure (SMILES) | inhibition | IC50
45 | COc1ccc(NC2CCCN(C(=O)c3ccc(OC)o3)C2)cc1 (stereo not given) |  | 10.4 µM (active)
46 | O=C(O)C1Nc2ccc(OC(F)(F)F)cc2C2C=CCC12 (stereo not given) | 23% | 
47 | CC(C)Nc1nc(Cl)nc(Nc2ccccc2)n1 | -23.3% | 
48 | Cc1nnc(C)c2c(C)n(-c3ccc4ncccc4c3)c(C)c12 | -11.1% | 
49 | COc1ccc(N2C(=O)/C(=C\c3ccco3)N=C2SCC(=O)NC(C)C)cc1Cl | -21.3% | 
50 | Nc1c(C(=O)NC2CC2)sc2nc3c(c(-c4ccco4)c12)CC/C3=C/c1ccco1 | 25.9% | 
51 | C[N+]1(CCCCSc2ccc(O)cc2)CCCCC1 |  | 4.59 µM (active)
52 | COC(=O)CN1C(=O)[C@@H]2[C@H](C1=O)[C@@H]1CC(C(=O)OC)=C[C@@H](C(=O)OC)[C@@H]3C1=C(C(=O)[C@]3(C)NC(=O)c1ccccc1)[C@@H]2C | 25.3% | 
53 | Cc1nonc1C1CCCN1C(=O)c1cc(COc2ccc(F)cc2F)on1 (stereo not given) | -6.07% | 
54 | N#C/C(=C\c1ccccc1OCc1ccc(C(=O)O)cc1)C(=O)Nc1ccc(O)cc1 |  | 5.71 µM (active)
55 | Cc1n[nH]c(=O)nc1Nc1ccc(O)cc1 |  | 2.48 µM (active)
56 | CN(C(=S)Nc1cccnc1)c1ccc(O)cc1 |  | 40.6 µM (active)
57 | COc1cc(CNc2ccc3c(c2)OCCO3)ccc1OCC(N)=O |  | 3.27 µM (active)
58 | COc1cc(-c2nc3cnccn3c2Nc2ccccc2)ccc1O |  | 2.57 µM (active)
59 | O=C(O)c1cc(Nc2cc(Cl)c3nonc3c2[N+](=O)[O-])ccc1O | -13.7% | 
60 | COc1cc(/C=N/NC(=O)C(=O)NCC2CCCO2)ccc1O (stereo not given) |  | 4.13 µM (active)
61 | CCN(CC)P(=O)(C(NC(=O)OC)C(F)(F)C(F)(F)C(F)(F)C(F)F)N(CC)CC (stereo not given) | 0.91% | 
62 | Cc1ccc(NC(=O)CCSc2nnc(Cc3ccccc3)o2)cc1 | -6.04% | 
63 | Oc1ccc(/C=N/Nc2cc(N3CCOCC3)nc(N3CCOCC3)n2)cc1O |  | 4.67 µM (active)
64 | Cc1ccc(S(=O)(=O)n2nc(OC(=O)c3ccccc3C)cc2N)cc1 | 19.6% | 
65 | O=C(CCN1C(=O)/C(=C\c2ccco2)SC1=S)Nc1ccc(C(=O)O)c(O)c1 | -4.22% | 
66 | Oc1ccc(/C=N/Nc2ccc(C(F)(F)F)cn2)cc1O |  | 5.59 µM (active)

Row | Structure (SMILES) | inhibition | IC50
67 | O=C(NCc1ccc(F)cc1)C(=O)NCC1OCCN1S(=O)(=O)c1cccs1 (stereo not given) | -39.5% | 
68 | CC(C)C(C(=O)O)N1C(=O)/C(=C/C=C/c2ccco2)SC1=S (stereo not given) | -26.3% | 
69 | Cc1nc2cc(NCc3nc4ccccc4n3Cc3ccccc3)ccc2n1C | 26.8% | 
70 | C=CCc1cccc2cc(C(=O)Nc3ccc(S(=O)(=O)Nc4nnc(CC)s4)cc3)c(=O)oc12 | -26.6% | 
71 | COc1cc2c(cc1OC)-c1cc(Nc3ccc(N(C)C)cc3)nc(=O)n1CC2 |  | 1.76 µM (active)
72 | N#C/C(=C\c1cccc(Cl)c1)C(=O)c1ccccc1 | -20.2% | 
73 | CCN1CCC[C@H]1CNC(=O)c1c(O)c(Cl)cc(Cl)c1OC | 12.9% | 
74 | C=CCn1c(SCC(=O)NCC2CCCO2)nc2scc(-c3ccco3)c2c1=O (stereo not given) | 2.43% | 
75 | CN(CCc1cn[nH]c1)Cc1nc(Cc2ccccc2F)no1 | -12.4% | 
76 | Cc1cccc(N=C2NC(=O)/C(=C/C=C/c3ccco3)S2)c1 | -17.8% | 
77 | Cc1ccc2nsnc2c1NS(=O)(=O)c1c(C)ccc2nsnc12 | -23.3% | 
78 | COc1cc(/C=N/NC(=O)NC2CCCCC2)ccc1O |  | 3.75 µM (active)
79 | O=Cc1coc2c(ccc3ccccc32)c1=O |  | 10.1 µM (active)
80 | COc1cccc(NC(=S)Nc2ccc(O)cc2)c1 |  | 1.13 µM (active)
81 | CCOC(=O)c1cc(NC(=O)c2cccnc2)ccn1 | -20.6% | 
82 | CCCc1nc2ccccc2c(=O)n1/N=C/c1ccc(O)c(O)c1 |  | 10.5 µM (active)
83 | O=[N+]([O-])c1cc(CN2CCCC2)c2cccnc2c1O | -20.7% | 
84 | O=S(=O)(O)c1cccc2cccc(Nc3ccccc3)c12 |  | 19.5 µM (active)
85 | CN1CCN(S(=O)(=O)c2ccc(N3CCN(c4ccc(O)cc4)CC3)c([N+](=O)[O-])c2)CC1 |  | 4.03 µM (active)
86 | CC(C(=O)Nc1ccc(C(=O)O)c(O)c1)N1C(=O)/C(=C\c2ccco2)SC1=S (stereo not given) | 21% | 
87 | CN1CCc2[nH]c3ccc(C(=O)NN)cc3c2C1 | 12.9% | 
88 | NNC(=O)c1ccc(CN2CCCCC2)o1 | 2.18% [at 50 µM] | 

Row | Structure (SMILES) | inhibition | IC50
89 | CNc1n[nH]c(=S)s1 |  | 92.7 µM (active)
90 | CCN(CC)c1ccc(NC(=O)c2cccnc2)cc1 |  | 8.35 µM (active)
91 | O=C(NCc1ccccn1)C1CCN(S(=O)(=O)c2ccccc2)CC1 | -6.17% | 
92 | CCN(CC)CCNC(=O)CCCCn1c(=S)[nH]c2c([nH]c3ccc(OC)cc32)c1=O |  | 4.99 µM (active)
93 | Cc1ccc(Cn2c(=S)[nH]c3ccc(N4CCOCC4)cc3c2=O)o1 | 9.7% | 
94 | Cc1cc(/C=N/Nc2ccc([N+](=O)[O-])cn2)c(C)n1-c1ccc(C(=O)O)cc1 | -1.71% | 
95 | CCS(=O)(=O)c1ncc(Cl)c(C(=O)Nc2ccc(S(=O)(=O)N3CCC(C)CC3)cc2)n1 | -17.6% | 
96 | O=c1[nH]c2ccc(NCc3ccc(F)cc3)cc2[nH]1 |  | 5.43 µM (active)
97 | O=C(N/N=C/c1ccc(O)c(O)c1)c1ccc(CSc2cccc3cccnc23)cc1 |  | 29 µM (active)
98 | CCOc1c(Br)cc(CNc2ccc(N3CCN(C(C)=O)CC3)cc2)cc1OC |  | 7.66 µM (active)
99 | CCn1c(SCC(=O)Nc2cccc(C(C)=O)c2)nnc1C(C)C | 22.6% | 
100 | NC(=O)N/N=C/c1c(Sc2nnnn2-c2ccccc2)nc2ccccn2c1=O | -35.8% | 
101 | COc1cc(/C=N/Nc2ccccn2)ccc1O |  | 8.27 µM (active)
102 | Nc1cccc2nsnc12 |  | 11 µM (active)
103 | Nc1ccc(C(=O)Nc2ccccc2C(=O)O)cc1 | 9.15% | 
104 | COc1cc(/C=C/C(=O)c2ccc([N+](=O)[O-])o2)ccc1O |  | 5.19 µM (active)
105 | O=Nc1c(-c2cccc([N+](=O)[O-])c2)nc2ncccn12 | -14.4% | 
106 | CSc1cccc(NC(=O)CN2C(=O)c3ccccc3S2(=O)=O)c1 | 14% | 
107 | CCOC(=O)C1=C(O)/C(=C\c2ccc(O)c(OCC)c2)N=C1C |  | 9.47 µM (active)
108 | O=c1c(C(c2c(O)nc3n(c2=O)CCS3)c2cccc3ccccc23)c(O)nc2n1CCS2 |  | 20.9 µM (active)
109 | NC1=NC(=O)/C(=C\c2ccco2)S1 | -29.7% | 
110 | O=C(c1ccc2ncsc2c1)N1CCN(c2ccc(O)cc2)CC1 |  | 3.9 µM (active)
